For test [1], the system named is CRL-7250. The test can be described thus: Cytotoxic Profiling of Annotated Libraries Using Quantitative High-Throughput Screening (AID 1296008). Also: nearly all actives have a fitted effect of over 60% in size. The settings on record: Five cell lines viability, CellTiter-Glo ATP luminescence, 48-72 h; max response: active compounds read low. The procedure, abridged:
(§1)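 Compounds were pin-transferred onto cells and incubated 48 or 72 hr at 37 degree Celsius, 95% humidity. CellTiter-Glo was added, plates sat 10 min at room temperature, then ATP-coupled luminescence was imaged as the viability read-out.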

Test [2] relates to HEK293. The test is described as above. The note with it: Five cell lines viability, CellTiter-Glo ATP luminescence, 48-72 h; max response: active compounds read low. In short, it runs like this: as §1
Test [3] has as its system HaCat. The test is described as above. The note with it: Five cell lines viability, CellTiter-Glo ATP luminescence, 48-72 h; max response: active compounds read low. The procedure, abridged: as §1
Test [4] relates to KB-3-1. Described as above. The note with it: Five cell lines viability, CellTiter-Glo ATP luminescence, 48-72 h; max response: active compounds read low. In short, it runs like this: as §1
Test [5] relates to NIH3T3. Described as above. The note with it: Five cell lines viability, CellTiter-Glo ATP luminescence, 48-72 h; max response: active compounds read low. In short, it runs like this: as §1
Test [6] relates to HACAT. The test can be described thus: qHTS assay to identify novel small-molecules to repurpose for Merkel cell carcinoma treatment (AID 1296009). Also: nearly all actives have a fitted effect of over 60% in size. Also: potency is read from the fitted curve at half-maximal effect. The settings on record: MCC and control cell lines, CellTiter-Glo viability, 72 h; at 44.8 µM (top of the series) unless noted. In short, it runs like this: (§2)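 Viability readout: ATP luminescence (CellTiter-Glo) after 72 hr drug exposure at 37 degree celsius. Dose-response format was 8 points for NPC and 11 points for MIPE; data normalized to in-plate controls.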

For test [7], the system named is MCC-13. The test is described as above. The settings on record: MCC and control cell lines, CellTiter-Glo viability, 72 h; series mostly up to 46 µM. In short, it runs like this: as §2
The subject of test [8] is MKL-1. The test is described as above. The note with it: MCC and control cell lines, CellTiter-Glo viability, 72 h; series mostly up to 46 µM. The procedure, abridged:
as §2

The test system of test [9] is NIH3T3. The description is as above. The note with it: MCC and control cell lines, CellTiter-Glo viability, 72 h; at 44.8 µM (top of the series) unless noted. In short, it runs like this:
as §2

Test [10] has as its system UISO. The description is as above. The note with it: MCC and control cell lines, CellTiter-Glo viability, 72 h; series mostly up to 46 µM. In short, it runs like this:
as §2

Test [11] deals with C33A. The test can be described thus: Primary qHTS to identify gynecologic anti-cancer compounds using libraries of approved drugs and bioactive compounds (AID 1345084). Also: nearly all actives have a fitted effect of over 55% in size. The note with it: Gynecologic cancer cell panel viability, ATPlite luminescence, 48 h; series mostly up to 57.5 µM. The procedure, abridged:
(§3)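 Five-point cytotoxicity, 48 h drug exposure at 37 C, 5% CO2, on cells seeded 16 h beforehand. ATP content read by ATPlite luminescence.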

Test [12] has as its system CASKI. The test is described as above. The settings on record: Gynecologic cancer cell panel viability, ATPlite luminescence, 48 h; series mostly up to 57.5 µM. In short, it runs like this:
as §3

Test [13] has as its system Es-2. The description is as above. The note with it: Gynecologic cancer cell panel viability, ATPlite luminescence, 48 h; series mostly up to 57.5 µM. In short, it runs like this:
as §3

Test [14] deals with HeLa. The test is described as above. The settings on record: Gynecologic cancer cell panel viability, ATPlite luminescence, 48 h; series mostly up to 57.5 µM. In short, it runs like this: as §3
In test [15] the test system is CRL-7250. Put plainly: qHTS assay to identify novel small-molecules to repurpose for Merkel cell carcinoma treatment (AID 1296009). Also: nearly all actives have a fitted effect of over 60% in size. Also: potency is read from the fitted curve at half-maximal effect. The note with it: MCC and control cell lines, CellTiter-Glo viability, 72 h; at 44.8 µM (top of the series) unless noted. In short, it runs like this: as §2
In test [16] the test system is MCC-26. The test is described as above. The note with it: MCC and control cell lines, CellTiter-Glo viability, 72 h; series mostly up to 46 µM. The procedure, abridged: as §2
Test [17] has as its system MKL-2. The description is as above. The settings on record: MCC and control cell lines, CellTiter-Glo viability, 72 h; series mostly up to 46 µM. In short, it runs like this: as §2
Test [18] deals with WaGa. The test is described as above. The note with it: MCC and control cell lines, CellTiter-Glo viability, 72 h; series mostly up to 46 µM. The procedure, abridged:
as §2

Test [19] concerns CAOV3. The test can be described thus: Primary qHTS to identify gynecologic anti-cancer compounds using libraries of approved drugs and bioactive compounds (AID 1345084). Also: nearly all actives have a fitted effect of over 55% in size. The note with it: Gynecologic cancer cell panel viability, ATPlite luminescence, 48 h; series mostly up to 57.5 µM. The procedure, abridged: as §3
The subject of test [20] is HEK293T. Put plainly: qHTS assay to identify novel small-molecules to repurpose for Merkel cell carcinoma treatment (AID 1296009). Also: nearly all actives have a fitted effect of over 60% in size. Also: potency is read from the fitted curve at half-maximal effect. The settings on record: MCC and control cell lines, CellTiter-Glo viability, 72 h; at 44.8 µM (top of the series). In short, it runs like this:
as §2

Several values for one entry are separate records, joined by “and”; a condition that tells them apart may be missing. Equal entries are not always repeated. Records with an inconclusive call do not appear. Values without a mark were called inactive. Activity calls are given as the source filed them. Calls follow the shape of the dose curve; as a rule, active = well fitted curve in the direction sought with a large enough effect; inconclusive = small, poorly fitted or top-dose-only effect, or another doubt; inactive = no such curve, though single readings can be large; an effect the other way counts as inactive or inconclusive.

Drawing on PubChem BioAssay (NCATS), this text covers max response, outcome and Potency for twelve molecules.
% is scaled to controls: 0 for no effect and ±100 for the full control effect.

With `CN(C)CCc1c[nH]c2ccc(O)cc12`, the figures for the max response in [1], in test [2] and in test [4] were 4.21%, -2.05% and 2.29%, respectively. Besides, the outcome in test [3] and in [5] was inactive. In addition, the outcome in test [6] and in [9] was “inactive [at 92 µM]” in each case. In addition, the Potency result in test [7], in [8], in test [11], in test [12], in test [13] and in test [14] was “inactive” throughout. Also, the Potency in test [10] was 53.4 µM (active).

In the case of `O=c1n(Cl)c(=O)n(Cl)c(=O)n1Cl`, the molecule was called inactive in [1], in test [3], in test [15] and in test [6]. Also, the max response was -82.7% in [2], 7.13% in test [4] and 2.85% in [5]. Further, the Potency result in test [7], in test [16], in test [8], in test [17], in test [10] and in [18] was “inactive” throughout. The Potency result in [11], in test [12], in test [13] and in [14] was “inactive” throughout.

Consider `CCN(CC)C(C)C(=O)c1ccccc1` (stereo unspecified), for which the max response was -0.537% in test [1], -27.4% in test [2], -1.49% in test [4] and -1.81% in [5]. In addition, the molecule was classed as inactive in test [3] and in [6]. Further, the Potency result in test [7], in [16], in [8], in test [17], in [10] and in test [18] was “inactive” throughout. In addition, the Potency entry in test [11], in [19], in [12], in [13] and in test [14] was “inactive” throughout.

For `NC(=O)CN1CCCC1=O`, the molecule was called inactive in [1], in test [2], in test [3], in test [15], in test [6] and in test [20]. The max response was 4.93% in [4] and -0.768% in test [5]. Also, the Potency entry in test [7], in test [16], in test [8], in test [17], in [10] and in test [18] was “inactive” in each case. In addition, the Potency result in test [11], in [19], in test [12], in test [13] and in [14] was “inactive” throughout.

For the molecule `COP(=S)(OC)Oc1ccc(S(N)(=O)=O)cc1`, the result in test [1], in [3], in test [15] and in [6] was inactive. For the same molecule, the max response was -8.17% in test [2], 0.165% in [4] and -5.5% in [5]. Moreover, the Potency result in test [7], in test [16], in test [8], in test [17], in [10] and in test [18] was “inactive” throughout. The Potency entry in [11], in [19], in test [12], in test [13] and in test [14] was “inactive” each time.

As for `CCC1(c2ccccc2)CCC(=O)NC1=O` (stereo unspecified), the molecule was called inactive in test [1] and in test [15]. Further, the max response was -5.95% in [2], -1.76% in test [3], -6.95% in [4] and 4.7% in test [5]. Besides, the Potency entry in [7], in [16], in test [8], in test [17], in test [10] and in test [18] was “inactive” in each case. Besides, the Potency entry in [11], in [19], in [12], in test [13] and in [14] was “inactive” throughout.

As to `CC(C)C(Br)C(=O)NC(N)=O` (stereo unspecified), the molecule was classed as inactive in test [1] and in test [15]. Further, the max response was 2.09% in [2], -11.8% in test [3], -15.8% in test [4] and -7.2% in test [5]. In addition, the Potency entry in [7], in test [16], in [8], in [17], in test [10] and in [18] was “inactive” in each case. Moreover, the Potency entry in test [11], in [19], in test [12], in [13] and in [14] was “inactive” throughout.

Consider `CCCCC1C(=O)NC(=O)N(C2CCCCC2)C1=O` (stereo unspecified), for which the max response in test [1] was -13.7%; in test [2], 0.515%; in [4], 2.39%; in [5], -9.24%. Moreover, the molecule was classed as inactive in test [3] and in [6]. Moreover, the Potency result in test [7], in test [16], in [8], in test [17], in test [10] and in [18] was “inactive” each time. Moreover, the Potency result in test [11], in test [19], in [12], in test [13] and in [14] was “inactive” each time.

As for `CCOC(=O)c1cncn1C(C)c1ccccc1` (stereo unspecified), the max response in test [1] was 3.39%; in test [2], -6.12%; in test [3], -5.29%; in test [4], 0.49% and 0.484%; in [5], 1.83% and -0.636%. The call in test [1], in [2], in [3], in [15], in test [6] and in [20] was inactive. For the same molecule, the Potency result in [7], in test [16], in test [8], in [17], in test [10] and in test [18] was “inactive” in each case. Also, the Potency entry in test [11], in test [19], in [12], in [13] and in test [14] was “inactive” throughout.

For the molecule `C[C@]12CC[C@H]3[C@@H](CC=C4C[C@@H](O)CC[C@@]43C)[C@@H]1CC[C@@H]2O`, the max response was -19.9% in [1], -6.75% in test [2], -11.4% in test [4] and 4.53% in [5]. The molecule was called inactive in [3] and in test [6]. Also, the Potency entry in test [7], in test [16], in [8], in test [17], in [10] and in test [18] was “inactive” throughout. The Potency result in [11], in [19], in test [12], in [13] and in [14] was “inactive” throughout.

In the case of `COP(=O)(OC)C(O)C(Cl)(Cl)Cl` (stereo unspecified), the max response in test [1] was 3.85%; in test [4] it was -12.2%. Besides, the call in [2], in test [3], in test [5], in test [6], in test [20] and in test [9] was inactive. In addition, the Potency entry in [7], in test [16], in test [8], in test [17], in test [10] and in test [18] was “inactive” each time. Also, the Potency result in [11], in test [19], in test [12], in [13] and in test [14] was “inactive” each time.

Take `c1cc2c(c(N3CCNCC3)c1)OCCO2`: the max response in test [1] is -0.883%; in [2], -10.2%; in [4], -5.14%; in [5], 1.17%. For the same molecule, the outcome in test [3] and in [6] was inactive. Moreover, the Potency result in [7], in test [16], in [8], in test [17], in test [10] and in test [18] was “inactive” throughout. The Potency entry in test [11], in test [19], in [12], in test [13] and in test [14] was “inactive” each time.
